Vaccinia pol inh = inhibitors of vaccinia virus processive DNA synthesis (E9 polymerase). in vitro processive DNA synthesis, absorbance read-out; stronger effect = lower value. normalized absorbance, % (no concentration beside the values). 0.94% of 46,000 active; in the data active = normalized absorbance mostly below about 85%, no sharp cut-off; inactive = mostly above about 86%
Of the large screens only hits and unclear results are named; the others gave an inactive call; ! = not active in a repeat. Only a selection was taken, and hits are over-represented in it overall.

COc1ncnc2sc(-c3ccccc3)cc12	none
CN1CCN(c2ncnc3sc(-c4ccccc4)cc23)CC1	Vaccinia pol inh 50.4
CC(NC(=O)Cc1ccc(F)cc1)C(c1cccs1)N1CCOCC1 (centres undefined)	none
CCc1sc2sncc2c1Br	Vaccinia pol inh 81
CN1CCN(CC(O)COc2ccc(C3CCCCC3)cc2)CC1 (centres undefined)	none
Fc1ccc(-c2ccc(/C=N/n3cnnc3)[nH]2)cc1	none
CC1(C)Cc2ccccc2C(CSc2nc(-c3ccco3)cc(C(F)(F)F)n2)=N1	none
COc1ccc2c(c1)C=C(C(=O)Nc1ccccc1)CO2	none
CSCCC(C(=O)O)N1C(=O)/C(=C/c2ccc(O)cc2)SC1=S (centres undefined)	none
C[C@@]1(CO)[C@H](O)CC[C@@]2(C)[C@H]1CC[C@H]1C[C@@H]3C[C@@]12CC[C@]3(O)CO	Vaccinia pol inh 15.4
Cc1ccc(N)c(C(O)(C(F)(F)F)C(F)(F)F)c1	none
CCOC(=O)c1ccc(N2N=C(C(F)(F)F)/C(=C/C=C/c3ccco3)C2=O)cc1	none
Clc1ccc2oc(-c3ccccc3)cc(=NCCN3CCOCC3)c2c1	none
COc1ccc(-c2nc3ccccc3n2C(=O)c2ccccc2C(=O)O)cc1	none
O=C(O)CC(CC(=O)Oc1ccccc1N1CCOCC1)c1ccccc1 (centres undefined)	none
CC(C)(O)C#Cc1ccc(C(=O)N2CCC(C(O)(c3ccccc3)c3ccccc3)CC2)o1	none
N#Cc1nc(-c2ccccc2)oc1NCCN1CCCCC1	none
CCOC(=O)N1CCC(NC(=O)c2ccc(C)cc2)CC1	none
O=S(=O)(NCCN1CCCC1)c1cc2ccccc2s1	none
O=C(O)c1cc(-c2cccs2)nc2ccccc12	none
CCc1ccc(NC(=O)c2cccc3c2C(=O)N(C2CCCCC2)C3)cc1	none
CC(C)N(C(=O)CN1C(=O)c2ccccc2S1(=O)=O)c1ccccc1	none
COc1ccc(-c2n[nH]c(C(F)(F)F)c2-c2cc3ccccc3o2)c(O)c1	Vaccinia pol inh 63
Cc1cccc(C[N+](C)(C)CCC(=O)c2ccccc2)c1	none
NC(Cc1ccccc1F)C(=O)O (centres undefined)	none
c1ccc(CN2CCCN(Cc3ccccc3)C2c2ccncc2)cc1	none
O=C(CSC1=NCCN1)NC(c1ccccc1)c1ccccc1	none
O=C(CC(=O)c1ccccc1)Nc1cc(C(F)(F)F)ccc1Cl	none
O=c1c2ccccc2nc(SCc2c(F)cccc2F)n1Cc1ccccc1	Vaccinia pol inh 76
O=C(NCc1nc2ccccc2c(=O)[nH]1)c1ccccc1	none
CCOc1ccc(C=Nc2ccccc2)cc1	none
Cc1cccc(CCNC(=O)c2cc3c(=O)n(C)c4ccccc4c3s2)c1	none
O=C(O)CCC(=O)Nc1cccc(O)c1	none
COc1ccc2c(C)nc(/N=C(N)/N=C(\C)c3ccccc3C(=O)O)nc2c1	Vaccinia pol inh 31.4
O=c1cc(-c2ccccc2)oc2ccc(Cl)cc12	none
CCCCC1CCC(C(=O)Nc2c3c(nn2-c2ccccc2C)CS(=O)C3)CC1 (centres undefined)	none
CN(C)c1ccc(C2=CC=CC(=C3C=CC(=[N+](C)C)C=C3)O2)cc1	Vaccinia pol inh 39
CN1OC(CO)CC1c1ccccc1 (centres undefined)	none
Cc1nc(-c2ccc(Cl)cc2)cc(C(F)(F)F)c1C#N	none
NC(=O)COC(=O)/C=C/c1ccc(Cl)cc1Cl	none
Cc1nc2cccc(C(=O)N3CCN(c4ccccc4)CC3)c2o1	none
COC(=O)c1ccc2c(c1)C(=O)/C(=C/c1cn(-c3ccccc3)nc1-c1ccccc1)O2	none
NC(=O)CSc1nc2cc(Cl)ccc2o1	none
BrCc1ccc(-c2noc(-c3ccncc3)n2)cc1	Vaccinia pol inh 21
Cc1cc(Nc2ccc(O)cc2)c2ccccc2n1	none
CSc1ncc(Cl)c(C(=O)Nc2nnc(SCc3ccc(F)cc3)s2)n1	Vaccinia pol inh 68.1
CCOc1ccc(-c2nc3ccc(Br)cc3c(C(=O)O)c2C)cc1	none
O=C(O)c1ccc(-n2c(-c3ccccc3)cc3c2CCCC3=O)cc1	none
CC(O)CN=c1cc(-c2ccccc2)oc2ccc(Cl)cc12 (centres undefined)	Vaccinia pol inh 46
CCCC[C@@H](C=O)NC(=O)[C@H](CC(C)C)NC(=O)[C@H](CC(C)C)NC(C)=O	none
CCOC(=O)CCc1c(CC(=O)OCC)c[nH]c1/C=N/O	Vaccinia pol inh 31.1
CCc1c(C)nc2ccc(OC)cc2c1Cl	none
Cc1ccc(C(=O)OCC(=O)c2cccc(Cl)c2)s1	none
CCN(CC)CCCn1c(-c2ccccc2)cn2c3ccccc3nc12	none
COc1cc(Cl)c(C)cc1NC(=O)c1cnc(C)cn1	none
O=C(NCc1ccccc1)C1CC1(c1ccccc1)c1ccccc1 (centres undefined)	none
CN(C(=O)c1cc(-c2cccs2)nc2ccccc12)c1ccccc1	none
CN(C(=O)c1ccc2c(=O)n3c(nc2c1)CCCCC3)C1CCCCC1	Vaccinia pol inh 66.8
NC1=NC2C(N=C(Br)N2C2O[C@H]3COP(=O)(O)O[C@@H]3[C@@H]2O)C(=O)N1 (some centres undefined)	none
Cc1ccc(/C=C2/C=CC(=O)O2)o1	Vaccinia pol inh 82
CC(=O)Nc1c(C#N)c2nc3ccccc3nc2n1C1CCCCC1	none
CC(C)C(O)(C(=O)OC[C@@H]1CCN2CCC[C@@H]12)C(C)O (some centres undefined)	none
CC12CCC(C1)C(C)(C)C2OCC(O)CN1CCN(c2cccc(C(F)(F)F)c2)CC1 (centres undefined)	none
